# Cruzain Triton: cruzain (T. cruzi) inhibition with detergent | P25779 | 0.43% of 200,000 active | Potency, µM, inactives show max response, negative = inhibition, hits mostly inhibitors | purified cruzain, Z-FR-AMC fluorescence, 0.01% Triton;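 note: plate controls were neutral wells for no effect and buffer without enzyme for full effect; nearly all actives have a fitted effect of over 40% in size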
# Target sequence (P25779 123-467 limits assumed): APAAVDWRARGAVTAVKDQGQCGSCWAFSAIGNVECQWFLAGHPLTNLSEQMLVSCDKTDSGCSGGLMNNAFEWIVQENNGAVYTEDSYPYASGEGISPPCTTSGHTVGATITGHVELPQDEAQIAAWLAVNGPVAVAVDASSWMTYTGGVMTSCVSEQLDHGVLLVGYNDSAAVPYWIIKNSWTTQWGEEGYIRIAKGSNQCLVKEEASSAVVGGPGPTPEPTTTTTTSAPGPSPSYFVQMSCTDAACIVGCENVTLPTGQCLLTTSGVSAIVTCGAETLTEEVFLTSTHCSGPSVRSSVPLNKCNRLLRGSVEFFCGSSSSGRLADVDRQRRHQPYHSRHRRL
#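 Sodium acetate buffer (100 mM, pH 5.5) containing 5 mM DTT and 0.01% Triton X-100 hosted 1.5 nM cruzain and test compound for 15 min at room temperature. Cleavage of 2 uM Z-FR-AMC was then tracked by fluorescence.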
# Cruzain inh noDet: inhibitors of Trypanosoma cruzi cruzain without detergent; P25779; purified cruzain, Z-FR-AMC fluorescence, no detergent; Potency, µM, without a hit: max response, negative = inhibition, most hits filed as inhibitors; 2.3% of 200,000 active; AID 1476;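 note: plate controls were enzyme without inhibitor for no effect and buffer without enzyme for full effect; nearly all actives have a fitted effect of over 40% in size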
#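 Purified cruzain at 1.5 nM, pre-incubated 15 min with compound at room temperature in 100 mM sodium acetate pH 5.5, 5 mM DTT, 0.00005% Triton X-100. Reaction started with 2 uM Z-FR-AMC; AMC fluorescence increase over 60 s gives rate.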
# Papain counter: counter-screen for cruzain inhibitors: papain inhibition. purified papain, Z-FR-AMC fluorescence cleavage. Potency, µM, inactives show max response, negative = inhibition, hits mostly inhibitors. 41% of 410 active. shares compounds with Cruzain Triton;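 note: 0% = no-compound wells and -100% = no-enzyme wells; nearly all actives have a fitted effect of over 35% in size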
# Target sequence (P00784 whole entry, looked up): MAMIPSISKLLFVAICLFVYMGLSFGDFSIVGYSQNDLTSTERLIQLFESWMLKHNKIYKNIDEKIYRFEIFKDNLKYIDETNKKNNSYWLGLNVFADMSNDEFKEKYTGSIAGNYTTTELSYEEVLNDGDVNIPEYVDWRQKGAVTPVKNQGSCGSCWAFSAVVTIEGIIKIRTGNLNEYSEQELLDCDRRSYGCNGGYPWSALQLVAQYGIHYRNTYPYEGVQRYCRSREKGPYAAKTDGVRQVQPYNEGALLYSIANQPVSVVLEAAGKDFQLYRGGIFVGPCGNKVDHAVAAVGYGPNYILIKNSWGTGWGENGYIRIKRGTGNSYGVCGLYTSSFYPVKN
# The depositor's hits bear a star; ? = inconclusive; nt = no result given; ! = a repeat was not active. Most compounds without a hit are left out; they make up all but 2.5% or so of the library. Calls come from the whole dose curve; as a rule, active = well fitted curve in the direction sought with a large enough effect; inconclusive = small, poorly fitted or top-dose-only effect, or another doubt; inactive = no such curve, though single readings can be large; an effect the other way counts as inactive or inconclusive. Potency is the fitted concentration of half-maximal effect.
SMILES,Cruzain Triton,Cruzain inh noDet,others
CCOc1ccc(NC(=O)c2ccc(CNc3c(NC4CCCCC4)c(=O)c3=O)cc2)cc1,0.1%,3.98µM*,Papain counter=7.7%
Cc1nc(NC(=O)c2ccccc2)sc1-c1csc(NCc2ccco2)n1,4.7%,15.8µM*,
CCN1CCN(CCCNC(=O)c2cc3c(s2)-c2ccccc2OC3)CC1,28.2µM*,?,Papain counter=10µM*
CC[C@H]1C(c2ccccc2)=NN(c2ccccc2)[C@@H]1CO,-7.5%,?,
CCCCCCCCC[n+]1cccc2c3ccccc3ccc21,-8.9%,-2.4%,
CN[C@@H]1[C@H](O[C@@H]2O[C@H](C)[C@@](O)(CO)[C@H]2O[C@H]2[C@H](O)[C@H](O)[C@H](N=C(N)N)[C@@H](O)[C@@H]2N=C(N)N)O[C@@H](CO)[C@H](O)[C@H]1O,-5.2%,-2.9%,
Cc1ccc(Nc2sc(C(=O)c3ccc(F)cc3)c(N)c2S(=O)(=O)c2ccc(C)cc2)cc1,2.2%,?,
CN1CCN(C(=O)c2ccc(C3SCC(=O)N3Cc3ccco3)cc2)CC1 (stereo unspecified),3.3%,-5.3%,
CC(C)Nc1nc(C#N)nc(Nc2ccccc2)n1,nt,nt,Papain counter=2.24µM*
Cc1cc(Nc2sc(C(=O)c3ccc(F)cc3)c(N)c2C(=O)Nc2ccc(F)cc2)ccc1Cl,-5.9%,?,
CS(=O)(=O)N1CCC2(CCN(c3ccccn3)CC2)CC1,-2.8%,-3.2%,
COc1ccc(-c2nc(C#N)c(NCCCN3CCOCC3)o2)cc1,20µM*,-12.9%,Papain counter=3.98µM*
Cn1c(=O)c2c(-c3ccccc3Cl)n(-c3cc(Cl)ccc3O)cc2n(C)c1=O,0.4%,2.8%,
O=C(COC(=O)CCSc1ccccc1Cl)Nc1ccc(F)cc1F,14.1µM*,12.6µM*,Papain counter=-2.4%
O=C(NC(=S)Nc1ccc2c(c1)C(=O)c1ccccc1C2=O)c1ccc(F)cc1,0.4%,3.98µM*,
CC(=O)C1=C(C)NC(SCC(=O)c2ccc(F)cc2)=C(C#N)C1c1ccco1 (stereo unspecified),-17.1%,-17.4%,
O=C(CN1C(=O)C2CC=CCC2C1=O)Nc1nnc(SCc2c(Cl)cccc2Cl)s1 (stereo unspecified),1.5%,15.8µM*,
O=C1O/C(=C\c2ccccc2)c2ccccc21,-9.8%,-13.0%,
Clc1ccc(-n2ncc3c(NCC4CCCO4)ncnc32)cc1 (stereo unspecified),-1.9%,-9.1%,
CCOC(=O)c1c(C)[nH]c(C(=O)COC(=O)CNC(=O)C2CCCCC2)c1C,?,7.94µM*,
CSc1nn(Cc2cccc(Cl)c2)c(N(C(C)=O)C(C)=O)c1S(=O)(=O)c1ccccc1,-5.9%,10.3%,
Cn1nnnc1Sc1ncnc2scc(-c3ccc(F)cc3)c12,2.3%,-2.8%,
CNc1nnc(-c2cc3cc(Cl)ccc3oc2=O)s1,-4.5%,2.0%,
O=C1N/C(=N\N=C\c2cccs2)SC1Cc1cccc(Cl)c1 (stereo unspecified),-3.4%,?,
CCCCCCCCCCCCCCC(C(=O)O)C(O)(CC(=O)OC)C(=O)O (stereo unspecified),-11.3%,15.8%,
SMILES,Cruzain Triton,Cruzain inh noDet,others
CCC(=O)Nc1cc(-c2cn3cccnc3n2)ccc1OC,-6.5%,-4.6%,
CCc1ccc(C2Sc3ccccc3NC3=C2C(=O)c2ccccc23)cc1 (stereo unspecified),-8.0%,?,
Cc1ccc2[nH]c(=O)c(CN(CCO)Cc3nnnn3Cc3ccccc3)cc2c1,nt,nt,Papain counter=3.1%
Cc1cccc(OCCN2CSC(=S)N(C)C2)c1,-24.1%,-22.4%,
C#CCn1cc(/C=N/NC(=O)c2cc3ccccc3o2)c2ccccc21,-10.6%,-17.0%,
CNc1nc(C#N)nc(Nc2ccccc2)n1,nt,nt,Papain counter=2.24µM*
COc1cc(OC)c(C2C=C(c3ccc(C)cc3)Nc3c(C(=O)Nc4ccccc4)cnn32)cc1OC (stereo unspecified),-8.1%,-16.2%,
COc1cc(NS(=O)(=O)c2ccc(NC(=S)NC(=O)c3cccs3)cc2)nc(OC)n1,-11.4%,-2.6%,
Cc1cccc(/C=C\c2nc3ccccc3c(=O)[nH]2)c1,27.2%,?,
Cc1ccc(C)n1-c1nnc(N2CCCC(C(=O)NCc3ccc(Cl)cc3)C2)s1 (stereo unspecified),-1.8%,7.8%,
Cc1ccc(Cl)cc1NC(=O)/C(C#N)=C/c1c(C)n(Cc2ccccc2)c2ccccc12,-0.4%,2.6%,
CC(=O)OCc1nc2ccccc2s1,1.9%,-7.0%,
Cc1ccc(Nc2sc(C(=O)c3ccccc3)c(N)c2S(=O)(=O)c2ccccc2)c(C)c1,-4.0%,10µM*,
COc1ccc(Cl)cc1NC(=O)Nc1ccc(Br)cn1,0.4%,12.6µM*,
Cc1cc2oc(=O)cc(CSc3nnc(C)n3N)c2cc1C(C)C,-13.8%,-10.1%,
CCOc1ccc2c(c1)c1nnc(SCC(=O)N3CCCCC3C)nc1n2C (stereo unspecified),-0.2%,?,
Cc1ccc(CNC(=O)c2sc3ccc(S(=O)(=O)N4CCCCC4)cc3c2N)cc1,-6.7%,?,
CCCCNc1nc(C)nc2c1nc(-c1ccccc1)n2CCCN1CCCCC1C (stereo unspecified),-1.1%,-6.1%,
CN(C)c1cccc(C(=O)Nc2nc3ccc(S(=O)(=O)N4CCCC4)cc3s2)c1,-4.5%,-24.4%,
Cc1nc2cc(-c3ccccc3)nn2c(C)c1CCC(=O)N1CCN(c2ccccc2)CC1,2.5%,?,Papain counter=-30.4%
Nc1nc(N)c2nc(-c3ccccc3)c(N)nc2n1,31.6µM*!,7.94µM*!,Papain counter=22.4µM*
C=CCn1c(C)cc(-c2csc(N)n2)c1C,-4.7%,?,
CC(C)C(=O)Nc1ccc(NC(=O)c2cccc(F)c2)cn1,-0.2%,-5.9%,
Cc1ccc2scc(N3CCCCC3)c(=O)c2c1,-4.4%,-1.3%,
Cc1oc(-c2ccc(C(=O)NCCC(C)C)cc2)nc1CS(=O)(=O)c1ccccc1,-3.2%,-9.8%,
SMILES,Cruzain Triton,Cruzain inh noDet,others
CCOC(=O)c1c(NC(=O)CN2C(=O)NC3(CCC(CC)CC3)C2=O)sc(C)c1-c1ccc(C)cc1 (stereo unspecified),-2.1%,20µM*,
Cc1ccc(S(=O)(=O)c2nc(-c3ccco3)oc2NCC2CCCO2)cc1 (stereo unspecified),11.2µM*,10µM*,Papain counter=-13.7%
Cc1ccc(S(=O)(=O)NC(=O)Nc2ccccc2F)cc1,-2.5%,3.8%,
CCOc1ccc(NC(=O)c2c(Nc3ccccc3C)sc(C(=O)c3ccc(Cl)cc3)c2N)cc1,-6.7%,-26.8%,
O=C(NC1CCCC1)c1ccc2c(c1)N(Cc1ccccc1Cl)C(=O)c1ccccc1S2,-0.4%,?,
CCOc1ccc(-c2csc(NC(=O)c3ccc(S(=O)(=O)N4CCc5ccccc5C4)cc3)n2)cc1,-1.2%,3.98µM*,Papain counter=11.2%
Cc1ccc(-c2nn(-c3cc(Cl)ccc3[N+](=O)[O-])c(=O)c3ccccc23)cc1C,0.0%,12.6µM*,
Cc1cccc(C)c1NC1=NC2(CCCCC2)N=C(N)N1,2.5%,4.3%,
CCOc1ccc(-c2nnn(CC(=O)NCc3ccc(OC)cc3)n2)cc1OCC,0.5%,23.6%,
NC(=S)N/N=C\c1ccc(-c2cccc(Cl)c2Cl)o1,0.631µM*,0.631µM*,Papain counter=2.82µM*
Cc1occc1-c1nnc(SCC(=O)N2c3ccccc3CCc3ccccc32)n1C,2.7%,0.4%,
O=C(Nc1nc(-c2ccc(S(=O)(=O)N3CCCCCC3)cc2)cs1)c1cccs1,-5.2%,3.16µM*,Papain counter=1.6%
O=C(NC(=S)Nc1nc(-c2cccc3ccccc23)cs1)c1cc2ccccc2o1,-2.7%,2.51µM*,Papain counter=14.0%
Cc1cc(O)c2c(c1O)C(=O)C(O)=C(O)C2=O,-11.4%,-19.4%,

# From PubChem
